# Source: PubChem BioAssay AID2314 (National Center for Advancing Translational Sciences (NCATS), 2010)
# Values joined by “and” are separate entries in the source; they are usually repeats but may differ in a detail not shown here. Equal entries are not always repeated. The campaign covered roughly 300,000 compounds. About 37,000 (12%) were called active. What follows is part of a selection rich in actives, with near analogues and random picks from the rest. A number with no mark means an inactive call. Cut-off read from the data, not from the text of the source: active = max response mostly above about 13% (no sharp cut-off); inactive = mostly below about 14%.
# Experiment: Cycloheximide Counterscreen for Small Molecule Inhibitors of Shiga Toxin; note: read at 38.3 µM for the half of the compounds with a filed dose; 0% is about no effect
# Details: cell reporter, cycloheximide protein synthesis inhibition counterscreen; active compounds read high
row,Structure (SMILES),max response
1,Cc1ccc(S(=O)(=O)N(CC(=O)Nc2cccnc2)c2ccc(Br)cc2)cc1,18.2%
2,Cc1ccc(-c2cc(=O)c3ccc(Cl)cc3[nH]2)cc1,-0.873% and 14.9%
3,CCCCSc1nnc(-c2ccc(C)cc2)o1,40.6% (active)
4,Cc1c([N+](=O)[O-])c(N)nn1C,-1.77%
5,CCCCN(CC)C(=S)Nc1ccc2nc3n(c(=O)c2c1)CCCCC3,-3.24%
6,Cc1ccc(-c2nc3c(cnn3-c3ccccc3)c(=O)o2)cc1,-3.4%
7,Cc1cc(Br)ccc1NC(=O)c1sc2ncn(CC(=O)N3CCN(c4ccccn4)CC3)c(=O)c2c1C,-5.58%
8,COc1cc(OC)cc(C(=O)NC(=S)N2CCN(c3ccc(C(F)(F)F)cc3[N+](=O)[O-])CC2)c1,4.72%
9,CC/C(=N\NC(=O)c1c(C)nc2ccccn12)c1ccc(Cl)cc1,6.12%
10,CC(N=Cc1nc(-c2ccccc2)oc1O)c1ccccc1 (centres undefined),35.7% (active)
11,Cc1c(C(=O)NCC2CCCO2)sc2nc(-c3ccccc3)cn12 (centres undefined),78.5% (active)
12,CON(C)S(=O)(=O)c1ccc2c(c1)NC(=O)C1CCCN21 (centres undefined),-1.81%
13,COCCCNC(=S)NNC(=O)C(O)(c1ccccc1)c1ccccc1,-2.66%
14,CN(C)c1ccc(C2N(C)C(=O)c3ccccc3N2C)cc1 (centres undefined),-2.11%
15,OC(COc1ccc(Br)cc1)CN1CCCC1 (centres undefined),-1.85%
16,CCC(C)(C)n1nnnc1C(c1ccc(OC)c(OC)c1)N1CCN(C(=O)c2ccco2)CC1 (centres undefined),-2.11%
17,CCCc1ccc(-c2c(C)sc(NC(=O)c3ccnn3C)c2C#N)cc1,-3.68%
18,COc1ccc(C2NC(=O)c3ccccc3N2)cc1 (centres undefined),19.8% (active)
19,COc1cc(OC)cc(C(=O)Nc2nnc(SCC(=O)NCC3CCCO3)s2)c1 (centres undefined),5.61%
20,O=C(CCc1n[nH]c(=O)[nH]c1=O)N/N=C/c1ccc(Br)o1,-9.24%
21,CCc1ccc(N2CC(C(=O)Nc3ccc(S(=O)(=O)Nc4nccs4)cc3)CC2=O)cc1 (centres undefined),-3.18%
22,O=C(NCCCO)c1cc2c([nH]c3ccccc32)c(-c2ccc(F)cc2)n1,1.63%
23,Cc1ccc(C(=O)c2ccc(N3CCN(C)CC3)c([N+](=O)[O-])c2)cc1,18.7% (active)
24,CC(=O)c1ccc(NC(=O)C(C)NCc2ccc(Cl)cc2)cc1 (centres undefined),32.7% (active)

row,Structure (SMILES),max response
1,Fc1cccc2ncnc(OCc3ccccc3)c12,6.13%
2,S=C(Nc1ccc(Cl)cc1Cl)N1CCCC1,60.1% (active)
3,CCCN1C2CCCC1CC(NC(=O)NC13CC4CC(CC(C4)C1)C3)C2 (centres undefined),0.762%
4,Cc1cc2cc(CNC(=O)c3ccc(S(=O)(=O)N4CCOCC4)cc3)ccc2[nH]1,-2.1%
5,CC(C)CN(CC(C)C)C(=O)CN1c2cccc3cccc(c23)S1(=O)=O,0.92%
6,O=C(NCc1ccccn1)Nc1ccc(F)cc1,-3.36%
7,Cc1cccc(CCNS(=O)(=O)c2ccc3c(c2)NC(=O)CO3)c1,-8.72%
8,COc1cccc(-n2c(N)cc(=O)nc2SCC(=O)Nc2cc(C)on2)c1,-3.66%
9,CC(=O)NC(=S)NNC(=O)c1ccc(Br)cc1,12.5%
10,CCOCCCNC(=O)c1c[nH]c2cc(C)ccc2c1=O,15.4% (active)
11,Cc1ccoc1C(=O)Nc1cccc(Oc2ccccc2)c1,62.1% (active)
12,O=C(NCc1ccccn1)[C@]1(C(F)(F)F)C[C@H](CCc2ccccc2)CCCO1,-4.95%
13,CSc1ncc(Cl)c(C(=O)Nc2cc(C)ccc2C)n1,7.29%
14,CCN(CC)CCn1c(/N=C/c2cc(Br)ccc2O)nc2ccccc21,8.52%
15,Cc1ccc(CN(CC(=O)NC2CCCCC2)C(=O)c2csnn2)cc1,-2.39%
16,O=C(c1ccco1)N1CCN(C(=O)C2c3ccccc3Oc3ccccc32)CC1,12.3% (active)
17,Cc1oc2cc([N+](=O)[O-])c(O)c([N+](=O)[O-])c2c1C(=O)c1ccc(Br)cc1,-7.47%
18,Cc1ccc(NC(=S)N/N=C2/CCCc3c(C)cc(C)cc32)cc1,-1.84%
19,O=C(Nc1cc(C(F)(F)F)ccc1Cl)c1cc(C2CC2)on1,-4.3%
20,CSc1ccc(C(=O)C2CCCN(C(=O)c3ccc(C)nc3)C2)cc1 (centres undefined),-0.923%
21,CCC/C=C(\CCC)C(NC(=O)Cc1ccccc1)c1ccc(C(=O)OC)cc1 (centres undefined),-2.68%
22,CC(C)Cc1cc(C(=O)Nc2cc(Br)ccc2O)no1,31.8% (active)
23,COc1ccc(OC)c(Cc2nnc(CCC(=O)NC3CCCC3)o2)c1,18.4% (active)
24,O=C(O)c1ccccc1NC(=O)c1ccccc1-c1ccccc1C(=O)O,1.58%

row,Structure (SMILES),max response
1,COc1ccc(C/C(C)=N/NC(=O)c2cc(C)oc2C)cc1,26.5% (active)
2,Clc1ccccc1CSc1nnc(-c2ccco2)c(-c2ccco2)n1,8.29%
3,COc1ccc2cc(C(=O)C3CCCN(C(=O)c4sc(C)nc4C)C3)ccc2c1 (centres undefined),15.7%
4,O=C(NC1CCCC1)C(c1c(F)cccc1Cl)N(C(=O)c1csnn1)C1CC1 (centres undefined),-1.83%
5,O=C(O)c1cccc(N=NN2CCCCCC2)c1,69.7% (active)
6,CCCCNC(=O)CN1C(=O)NC(Cc2ccccc2)(Cc2ccccc2)C1=O,-4.58%
7,CCCCn1ccnc1C(=O)c1cccc(S(=O)(=O)N2c3ccccc3CC2C)c1 (centres undefined),-2.53%
8,C/C=C(\C)C(=O)NCCN1C2=NC[C@H](Cc3ccc(O)cc3)N2C[C@@H]1Cc1ccc(OC)cc1,0.212%
9,Cc1ccccc1N1CCN(CCCN2C(=O)C3CCCCN3C2=O)CC1 (centres undefined),-0.589%
10,CC[C@H](C)[C@H](NC(=O)[C@H](Cc1cnc[nH]1)NC(=O)[C@@H](N)CCC(=O)O)C(=O)N1CCC[C@H]1C(=O)N[C@@H](C)C(=O)O,-2.98%
11,Cn1c(=O)n(C)c2cc(C(=O)Nc3ccc(Br)cc3)ccc21,5.85%
12,CC(NC(=O)c1ccccc1C(=O)O)c1ccc(-n2ccnc2)cc1 (centres undefined),-1.67%
13,CCCOc1ccc(C2NC(=O)NC(c3ccccc3)=C2C(C)=O)cc1OCC (centres undefined),-7.3%
14,COC(=O)c1c(C)oc2ccc(N(C(=O)Oc3ccccc3)S(=O)(=O)c3ccccc3)cc12,-13.2%
15,COc1ccc(-c2[nH]ncc2CN(Cc2nccn2C)C(C)C)cc1F,0.417%
16,Cc1c(C(=O)N(C)CCc2cnn(C)c2)oc2c(F)cccc12,-2.99%
17,CCOc1ccc(C2/C(=C(/O)c3ccc4c(c3)CC(C)O4)C(=O)C(=O)N2CCCn2ccnc2)cc1 (centres undefined),0.806%
18,COc1ccc(OC)c(C2C3=C(N=c4s/c(=C\c5cccc(O)c5)c(=O)n42)c2ccccc2CC3)c1 (centres undefined),-1.53%
19,O=C(CN1CCCCCC1)Nc1c(Cl)cc(Cl)cc1Cl,21.3% (active)
20,C1=C(CCNc2ncnc3c2cnn3-c2ccccc2)CCCC1,34.6% (active)
21,CCOc1c(CNCc2ccc(C(=O)O)cc2)cccc1OC,-3.44%
22,CNS(=O)(=O)c1cccc(C(=O)NCC2CCCCC2)c1,-3.55%
23,Oc1oc(-c2ccccc2Br)nc1/C=N/c1ccccn1,34.5% (active)
24,COc1ccc2c(C)c(CCC(=O)NC3CC3)c(=O)oc2c1C,9.57%

row,Structure (SMILES),max response
1,C=CCCC(=O)Nc1nc(C)c(-c2csc(Nc3ccc(Cl)cc3)n2)s1,-1.48%
2,Cc1nn(C(C)C(=O)NCCC2=CCCCC2)c(=O)c2nn(-c3ccccc3)c(C)c12 (centres undefined),12.2%
3,O=C(Nc1ccc(S(=O)(=O)Nc2nccs2)cc1)c1cccc(S(=O)(=O)N2CCOCC2)c1,-1.31%
4,FC(F)(F)c1nc2ccccc2nc1N/N=C/c1ccc(Cl)cc1,-0.973%
5,CCc1ccc(CN(C)C(=O)CCc2nnc(-c3ccc(-c4ccccc4)cc3)o2)nc1,16.7% (active)
6,CC(=O)N1CCN(CC(c2ccccc2)c2ccccc2)CC1,-2.13%
7,CN=C1S/C(=C\c2c(OC)cc(OC)cc2OC)C(=O)N1C,-4.61%
8,CCOc1cc(/C=N/Nc2cc(C)nc3ccc(C)cc23)ccc1O,17.3% (active)
9,COc1ccccc1/C=C/C=N/NC(=O)CN1CCN(Cc2ccccc2)CC1,-1.49%
10,O=C(/C=C/c1cccc(C(F)(F)F)c1)N1CCN(c2ccccn2)CC1,2.61%
11,CC(=O)c1sc(NC(=O)C2=NN(c3ccccc3)C(=O)CC2)nc1C,-0.878%
12,COc1cc(NS(=O)(=O)c2ccc(NC(=O)c3ccc([N+](=O)[O-])cc3)cc2)ncn1,-2.23%
13,CSc1cccc(NC(=O)CN2C(=O)COc3ccc(S(=O)(=O)N4CCOCC4)cc32)c1,-0.43%
14,Cc1ccc(-c2nn(-c3ccccc3)cc2/C=C/C(=O)Nc2cccc(S(N)(=O)=O)c2)cc1,6.92%
15,CCN(CC(=O)NCc1cccs1)C(=O)c1cccc(S(=O)(=O)Nc2ccccc2OC)c1,-1.21%
16,COc1ccc(NS(=O)(=O)c2cccc3nsnc23)cc1Cl,-2.31%
17,COc1ccc(CC(=O)N/N=C/c2cc([N+](=O)[O-])cc(Br)c2O)cc1,-2.73%
18,Cc1ccc(N(C(=O)C(F)(F)F)C(C(=O)NC2CCCCC2)c2ccncc2)cc1C (centres undefined),-3.75%
19,O=C(NCCCn1ccnc1)c1ccccc1F,1.63%
20,CCc1ccc(NC(=O)CN2CCC(C(=O)c3ccc(OC)cc3)CC2)cc1,-4.07%
21,O=C(Cc1ccsc1)N1CCN(S(=O)(=O)c2cc(C(F)(F)F)cc(C(F)(F)F)c2)CC1,-2.13%
22,Cc1ccc(NC(=O)CC2C(=O)N(Cc3ccccc3)C(=S)N2NC(=O)c2cccc(F)c2)c(C)c1 (centres undefined),-8.81%
